In the library only some 2.2% were active in any assay of this set; here they are far more common.
HSP90 refold inh: HSP90 inhibitors, primary screen, cell lysate, luminescence; Heat shock protein HSP 90 (rabbit reticulocyte lysate; luciferase refolding); Rabbit reticulocyte lysate, luciferase refolding luminescence, 3 h; inhibition, % at 5.6 µM; 290,000 compounds, 0.91% hits; AID 1789, 2009;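 active means inhibition above the screen-wide mean plus 3 SD, computed separately per campaign, cut at about 16% in these data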;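 further: 0% = DMSO wells and 100% = 60 µM geldanamycin wells; inhibitors lower the luminescence because luciferase stays unfolded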
TROY signal inh: inhibitors of TROY-driven NF-kB signaling, primary screen, Q293 LMP1-TROYcd cells, NF-kB luciferase, uHTS; Q293 LMP1-TROYcd NF-kB luciferase reporter, 4 h; inhibition, % at 10 µM; 360,000 compounds, 0.98% hits;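 active means compounds whose plate-normalised and pattern-corrected inhibition of the luciferase reporter signal at the single screening dose is 50% or more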
TWEAK Fn14 block: inhibitors of TWEAK-Fn14 signaling, primary screen, luciferase reporter cells, uHTS; AID 1159606, 2016; 360,000 compounds, 2% hits; inhibition, % at 10 µM; TWEAK-stimulated Fn14 reporter cells, luciferase luminescence, 8 h; in the data active means inhibition above about 50%
LGR2 inh: inhibitors of bursicon-induced LGR2 CRE-luciferase signal, primary screen, cell-based, HEK293, CRE-luciferase reporter, bursicon stimulation. AID 720647, 2013. 380,000 compounds, 0.35% hits. inhibition, % at 9.99 µM. bursicon-stimulated, 4 h. Drosophila bursicon receptor LGR2 (rickets);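 active means drop in luminescence signal, shown as inhibition above about 50% in the replicate tests, limit read from the data, passing the limit was not always enough; inconclusive means probably only some replicates passing the limit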;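 further: agonist challenge used bursicon conditioned medium at about half maximal strength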
HSP90 confirm: HSP90 inhibitors, confirmation, cell lysate, luminescence. rabbit reticulocyte lysate, luciferase refolding luminescence, 3 h. inhibition, % at 5.9 µM. shares compounds with HSP90 refold inh. 2,300 compounds, 64% hits; in the data active means inhibition above about 18%;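 further: 0% = vehicle wells and 100% = reference inhibitor wells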
FLuc counter: firefly luciferase inhibitors, HSP90 counter-screen, confirmation, artefact control for HSP90 inhibitor project, biochemical, luminescence, triplicate; shares compounds with HSP90 refold inh; purified native firefly luciferase; inhibition, % at 5.9 µM; 2,300 compounds, 48% hits;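 active means inhibition above the mean inhibition of all tested sample wells plus 3 SD, cut at about 10% in these data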;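 further: 0% = DMSO with luciferase and 100% = wells lacking luciferase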
Target sequence (P08659 whole entry, looked up): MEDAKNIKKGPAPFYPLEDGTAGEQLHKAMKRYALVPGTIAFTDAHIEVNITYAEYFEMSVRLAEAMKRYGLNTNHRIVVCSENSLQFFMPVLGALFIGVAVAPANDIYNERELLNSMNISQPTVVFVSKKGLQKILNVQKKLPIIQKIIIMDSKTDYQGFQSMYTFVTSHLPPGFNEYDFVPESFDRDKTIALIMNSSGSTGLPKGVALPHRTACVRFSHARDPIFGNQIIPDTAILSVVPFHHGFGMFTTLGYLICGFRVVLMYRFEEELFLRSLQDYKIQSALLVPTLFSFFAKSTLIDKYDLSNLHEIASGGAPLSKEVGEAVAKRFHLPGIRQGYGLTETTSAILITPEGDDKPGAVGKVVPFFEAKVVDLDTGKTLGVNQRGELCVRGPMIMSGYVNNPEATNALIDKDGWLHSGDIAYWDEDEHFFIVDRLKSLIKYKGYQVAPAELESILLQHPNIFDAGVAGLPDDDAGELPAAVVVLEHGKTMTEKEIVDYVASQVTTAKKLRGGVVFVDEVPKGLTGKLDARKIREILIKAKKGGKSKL
Starred values were filed as active, the others as inactive; ? = inconclusive; / = no result given.

SMILES	HSP90 refold inh	TROY signal inh	TWEAK Fn14 block	LGR2 inh	HSP90 confirm	FLuc counter
CN=c1scc(-c2ccccc2Br)n1/N=C/c1ccc[nH]1	62*	/	/	/	72*	70*
CCOC(=O)N1CCC(N2C(=O)c3ccccc3C2Nc2ccc3c(C)cc(=O)oc3c2)CC1 (stereo not given)	18*	10	-8	-14	2	0
CC(=O)c1ccc(NC(=O)c2cnn3ccccc23)cc1	42*	17	71*	?	63*	12*
C=CCCc1ccc(C#N)c(SCc2c(C(=O)OCC)c3cc(OC(C)=O)c(Br)cc3n2C)n1	0	10	47	/	/	/
COc1ccc2c3c(n(C)c2c1)[C@H](CO)N(CC1CCOCC1)CC31CN(C(=O)c2cccc(F)c2)C1	/	/	/	-2	/	/
O=C(CSc1cn(CCNC(=O)c2ccc3ccccc3c2)c2ccccc12)NCc1ccco1	19*	42	60*	16	22*	-1
O=C(N[C@H]1CC[C@@H](CC(=O)N2CCCCC2)O[C@@H]1CO)c1cccc(F)c1	/	/	/	7	/	/
Cc1ccc(S(=O)(=O)N(C)C)cc1NC(=O)COc1ccccc1C(=O)Nc1ccccc1	/	8	20	-9	/	/
COCC(=O)N(C[C@H]1N[C@H](CO)[C@@H]1c1ccc(-c2cncnc2)cc1)C(C)C	/	/	/	-9	/	/
Cc1noc(C)c1S(=O)(=O)N(C)C[C@H]1OCCCC[C@H](C)Oc2ccc(NC(=O)NC3CCCCC3)cc2C(=O)N([C@H](C)CO)C[C@H]1C	/	/	/	7	/	/
COC(=O)c1ccc(NC(=O)C(=O)c2cccn2C)cc1	26*	18	38	?	59*	42*
Cc1ccccc1C(=O)O/N=C(\N)c1ccccc1	24*	-67	42	-102	49*	77*
O=C1/C(=C\c2ccccc2)SC(=S)N1CCC(=O)N1CCCCC1CCO (stereo not given)	-1	20	0	2	/	/
C[C@@H]1CCCCO[C@H](CN(C)C(=O)C2CCCCC2)[C@H](C)CN([C@@H](C)CO)C(=O)c2cc(NC(=O)Nc3cccc4ccccc34)ccc2O1	/	/	/	1	/	/
C[C@H]1CN([C@@H](C)CO)C(=O)c2cc(C#CC3CCCC3)cnc2O[C@H]1CN(C)S(C)(=O)=O	/	/	/	1	/	/
CCCc1n[nH]c2c1C(=O)CC(C)(C)C2	-1	-3	7	/	/	/
Cc1cccc(C(=O)N2CCN(c3ccc(C(F)(F)F)cn3)CC2)c1C	38*	9	-4	/	2	-5
CCC(=O)Nc1ccc2oc(-c3cccc(C)c3)nc2c1	24*	29	74*	/	40*	35*
CC(C)(C)OC(=O)N1Cc2ccccc2C[C@H]1C(=O)NCC(=O)Nc1ccc2c(c1)OCCO2	32*	82*	96*	29	52*	69*
O=C(NC(=S)Nc1ccc(-c2ccc(CO)o2)cc1)c1cccs1	24*	-9	-5	/	5	-13
Cc1ccc(C(=O)Nc2ccc3c(c2)CCC3)cc1	25*	39	71*	?	71*	67*
COc1ccc(C(=O)Nc2ccccc2C(=O)N/N=C/c2cccc3ccccc23)cc1	35*	50	78*	/	80*	51*
COc1ccc(-c2ccccc2[C@@H]2[C@@H](C#N)N(C(=O)C3CC3)[C@H]2CO)cc1	/	/	/	-13	/	/
CC(C)NC(=O)COC(=O)c1cc(F)c(F)cc1Cl	-2	4	10	/	/	/
c1ccc(N2CCN(c3nc4cc5c(cc4s3)OCCO5)CC2)cc1	-2	-20	11	/	/	/
SMILES	HSP90 refold inh	TROY signal inh	TWEAK Fn14 block	LGR2 inh	HSP90 confirm	FLuc counter
Cc1cc(N(C)C)ccc1N=Nc1ccc(N)cc1	/	-56	28	-63	/	/
Cc1ccc(-n2cc(CN3CCNC(=O)CC3)c(-c3cccc(C)c3)n2)cc1	-2	-22	10	-8	/	/
COc1ccc2c3c(n(C)c2c1)[C@@H](CO)N(C(=O)c1ccccc1)CC31CN(C(=O)c2ccccc2)C1	/	/	/	-14	/	/
CO[C@@H]1CN(C)C(=O)c2ccc(NC(=O)c3ccc(F)cc3)cc2OC[C@@H](C)N(C(C)=O)C[C@@H]1C	/	/	/	-8	/	/
CCOc1ccc(-c2nc(CN3CCCC(C(=O)N4CCOCC4)C3)c(C)o2)cc1 (stereo not given)	18*	-14	17	-4	24*	-3
COc1ccc(-n2nnnc2C(c2cc3ccccc3o2)N2CCN(C/C=C/c3ccccc3)CC2)cc1 (stereo not given)	/	14	14	-5	/	/
C[C@@H]1CN([C@H](C)CO)C(=O)c2cccc(NS(C)(=O)=O)c2O[C@@H]1CN(C)CC1CC1	/	/	/	18	/	/
COc1ccc(-c2cc(C(=O)N3CCOCC3)no2)cc1	37*	41	65*	53*	50*	32*
COCC(C)N=C1NN=C(c2cc(C)n(Cc3ccccc3Cl)c2C)CS1 (stereo not given)	34*	38	45	2	65*	55*
Cc1cc(NC(=O)c2ccc3c(c2)OCO3)no1	6	-32	11	3	/	/
Cc1ccccc1Nc1nc(-c2sc(NC(=O)c3cccc(Cl)c3)nc2C)cs1	78*	/	/	/	52*	-6
CN(C)C(=S)c1ccc(N(C)C)cc1	1	8	-14	-8	/	/
C[C@@H]1CN([C@H](C)CO)C(=O)c2cc(NC(=O)c3ccncc3)ccc2O[C@@H](C)CCCCO[C@H]1CN(C)C	/	/	/	-6	/	/
C/C(=N/NC(=O)c1ccccn1)c1ccc(O)cc1	20*	-7	12	-12	6	-14
CCc1nn2cc(-c3ccccc3)nc2s1	65*	84*	93*	/	81*	73*
O=C(c1cc(-c2ccccc2Cl)on1)N1CCCC1	51*	36	70*	?	55*	49*
COc1ccc(C(=O)Nc2ccc3ccccc3n2)c(OC)c1OC	41*	72*	88*	89*	68*	65*
C/C(=N\NC(=O)c1ccc(N/N=C(\C)c2ccc(O)cc2)cc1)c1ccc(O)cc1	27*	5	3	-15	4	-17
OCCc1ccccc1	/	/	/	-17	/	/
CC(=O)c1cccc(Nc2nc(-c3sc(N)nc3C)cs2)c1	52*	10	-9	1	1	-10
COc1ccc(/C=C\c2nc(=O)c3ccccc3o2)cc1	21*	14	42	48	31*	14*
COc1ccc(C(=O)NCCn2ccc3ccccc32)cc1	60*	43	30	-50	22*	-12
O=C(CN1CCOCC1)N[C@H]1CC[C@@H](CCNC(=O)C2CCC2)O[C@@H]1CO	/	/	/	0	/	/

Screens from PubChem.
